# From ChEMBL document CHEMBL3988442, “University of Dundee, Small-Polar-MMV Screening Library” (2021)
# The whole screen tested about 48,000 compounds, of which about 13,000 (27%) showed an effect of 50% or more. The list shows a part of the results.
# Test system: Wolbachia pipientis
# Assay: Anti-Wolbachia Cell-Based Screen
# Type: functional
# Set-up: scale not given: in the data most compounds retested in dose-response had high values
# Conditions: 5 µM
row,Structure (SMILES),Percent Effect
1,CN(Cc1cncs1)C1CCN(C(=O)OC(C)(C)C)CC1,3.797%
2,Cn1c(C2CC2)nc2c1CCN(CCS(=O)(=O)c1ccccc1)C2,-2.763%
3,Cc1cc(-n2cccn2)ccc1CN1CCC(O)(CN2CCCCC2)C1 (stereo not given),-16.49%
4,NC(=O)c1cnn2c1NCC(CNCCCOc1ccccc1F)C2 (stereo not given),-5.67%
5,COc1ccc(CC(=O)N2CCN(c3nccn3C)CC2)cc1.Cl,92.57%
6,Cc1noc(C)c1C(=O)N(Cc1ccsc1)CC1CCCO1 (stereo not given),-86.84%
7,CCc1nc(NCCCOC)c2c(n1)c(C)nn2C,12.69%
8,O=C(CCc1cscn1)NS(=O)(=O)c1ccc2ccccc2c1,3.955%
9,O=C(NCCc1ccccn1)N1CCSC2(CCCCC2)C1,2.458%
10,CCN(CC(=O)Nc1c(C)nn(C)c1C)CC(O)c1ccc(C)cc1 (stereo not given),2.184%
11,Cc1ccsc1CN1CCc2c(nc(N3CCCCC3C)[nH]c2=O)C1 (stereo not given),117.5%
12,CCc1nc(CN2CCOC(CNc3cccnn3)C2)cs1 (stereo not given),75.15%
13,Cc1ccc(N2CCN(C(=O)CCC(F)(F)F)C(C)C2)cc1 (stereo not given),17.59%
14,O=C1NCCCCC1SCc1coc(-c2ccccc2)n1 (stereo not given),-18.22%
15,O=C(O)C(F)(F)F.O=C1COC2(CCN(CC3CC3)CC2)CN1c1ccccc1,-2.17%
16,O=C(c1ccnnc1)N1CC[C@@H](O)[C@@H]1Cc1ccccc1,101.5%
17,Cc1ccc(-c2nc(CSCCC(=O)NC(N)=O)co2)c(C)c1,110.2%
18,O=C(c1cccnc1-c1ccc2c(c1)OCCO2)N1CCCC1,-9.168%
19,CNC(=O)c1cccc(NCC(=O)Nc2cc(C)nn2C)c1C,11.4%
20,Cn1cccc1C(=O)N[C@H]1CN(Cc2ccoc2)[C@@H]2CCCO[C@H]12.O=C(O)C(F)(F)F,107.4%
21,Cc1cc(N2CCc3c(ncn3C3CC3)C2)nc(N)n1,13.11%
22,CCOc1cc(C(=O)NS(=O)(=O)c2cccc(C#N)c2)ccc1OC,121%
23,NS(=O)(=O)CCNC(=O)c1nnn(-c2ccccc2)c1C1CC1,-6.368%
24,Cc1ccc(NC(=O)NCC2CCS(=O)(=O)C2)cc1Cl (stereo not given),41.82%
25,CC(NC(=O)Cn1cccnc1=O)c1ccc(C(F)(F)F)cc1 (stereo not given),-2.849%
26,COc1ccc(C(=O)C2CCCN(c3nccc(N)n3)C2)c(C)c1 (stereo not given),21.82%
27,CN1CCCN(C(=O)c2cccc(S(=O)(=O)NCC3(C)COC3)c2)CC1,-12.18%
28,COc1ccc(C(=O)N2C[C@@H](O)[C@H](NCc3ncccc3C)C2)cc1,82.18%
29,O=C(CCCNC(=O)NCC1CCCO1)Nc1ccc(Cl)cc1 (stereo not given),100.3%
30,O=C(C1CCN(c2ccnc3ccc(Br)cc23)CC1)N1CCOCC1,20.8%
